Assay results: PubChem BioAssay (NCATS)
“And” between values parts separate entries of the source, which are not always exact repeats. Identical values can stand only once. Inconclusive results are not listed. The source made the active and inactive calls. Unless noted, calls come from the whole dose curve; as a rule, active = well fitted curve in the direction sought with a large enough effect; inconclusive = small, poorly fitted or top-dose-only effect, or another doubt; inactive = no such curve, though single readings can be large; an effect the other way counts as inactive or inconclusive.

Assays:
[1] = target: Glucocorticoid receptor (Homo sapiens) (UniProt P04150); assay: qHTS assay for small molecule agonists of glucocorticoid receptor signaling (AID 588532; active = well fitted curve in the direction sought with a large enough effect in the signal ratio, with a control signal flat; the % refers to the signal ratio;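 note: 100% = dexamethasone at 0.1 µM and 0% = DMSO only wells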); settings: HeLa MMTV-bla, beta-lactamase ratio, agonist, 18 h; activation: stronger effect = higher value, percent of dexamethasone control, DMSO zero
Glucocorticoid receptor (Homo sapiens), sequence (P04150 whole entry, looked up): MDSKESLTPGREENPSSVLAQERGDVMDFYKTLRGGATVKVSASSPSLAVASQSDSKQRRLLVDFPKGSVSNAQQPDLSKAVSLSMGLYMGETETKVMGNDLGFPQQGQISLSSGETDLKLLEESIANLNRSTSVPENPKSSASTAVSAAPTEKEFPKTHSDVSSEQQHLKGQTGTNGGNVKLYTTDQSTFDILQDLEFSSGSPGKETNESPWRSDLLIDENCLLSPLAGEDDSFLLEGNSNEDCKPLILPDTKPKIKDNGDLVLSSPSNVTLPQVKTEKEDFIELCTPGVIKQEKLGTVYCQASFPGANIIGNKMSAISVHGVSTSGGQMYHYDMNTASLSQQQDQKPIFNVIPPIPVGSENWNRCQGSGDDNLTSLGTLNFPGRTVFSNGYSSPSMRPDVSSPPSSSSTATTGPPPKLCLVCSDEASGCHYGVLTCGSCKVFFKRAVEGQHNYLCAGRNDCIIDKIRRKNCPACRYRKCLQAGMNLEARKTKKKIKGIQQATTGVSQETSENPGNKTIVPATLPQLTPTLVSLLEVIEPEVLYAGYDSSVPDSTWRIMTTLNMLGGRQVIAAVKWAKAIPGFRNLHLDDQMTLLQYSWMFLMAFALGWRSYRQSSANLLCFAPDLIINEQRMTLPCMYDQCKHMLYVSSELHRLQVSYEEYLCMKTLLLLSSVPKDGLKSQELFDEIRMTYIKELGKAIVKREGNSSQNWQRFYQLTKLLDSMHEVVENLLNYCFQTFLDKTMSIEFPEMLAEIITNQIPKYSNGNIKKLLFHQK
Outline: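 Using MMTV-bla HeLa cells in medium with 1% stripped FBS and 25 mM HEPES, compounds were titrated and incubated overnight-length (18 h). Beta-lactamase cleavage of CCF4 was quantified by dual-emission fluorescence.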

[2] = target: Glucocorticoid receptor (Homo sapiens) (UniProt P04150); assay: qHTS assay for small molecule antagonists of glucocorticoid receptor signaling (AID 588533; active = well fitted inhibition curve with a large enough effect in the signal ratio, with a control signal flat, not every such curve was filed as active; the % refers to the signal ratio;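 note: cells stimulated with 2 nM dexamethasone as agonist; % is set by controls: 0 for no effect and ±100 for the full control effect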)
Outline: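 Antagonist-mode qHTS: compound titrations added to GRE-bla HeLa cells, then dexamethasone 2 nM final; 18 h, 37 C. CCF4 FRET fluorescence normalized to dexamethasone and DMSO; IC50 from Hill fit.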

[3] = qHTS assay for small molecule antagonists of peroxisome proliferator-activated receptor delta signaling (AID 588535; active = well fitted inhibition curve with a large enough effect in the signal ratio, with a control signal flat, not every such curve was filed as active; the % refers to the signal ratio;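 for max response: cells co-treated with a PPAR-delta agonist as stimulator during compound exposure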); settings: HEK293T PPARd-UAS-bla, beta-lactamase FRET ratio, 18 h; 460 nm channel
Outline: (§1)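 Cell-based beta-lactamase assay in antagonist mode: 4000 HEK293T PPAR-delta-UAS-bla cells per well, 5 hr preincubation then 18 hr compound incubation at 37 C. IC50 obtained by Hill equation fitting.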

[4] = target: Peroxisome proliferator-activated receptor delta (Homo sapiens) (UniProt Q03181); assay: as above
Peroxisome proliferator-activated receptor delta (Homo sapiens), sequence (Q03181 whole entry, looked up): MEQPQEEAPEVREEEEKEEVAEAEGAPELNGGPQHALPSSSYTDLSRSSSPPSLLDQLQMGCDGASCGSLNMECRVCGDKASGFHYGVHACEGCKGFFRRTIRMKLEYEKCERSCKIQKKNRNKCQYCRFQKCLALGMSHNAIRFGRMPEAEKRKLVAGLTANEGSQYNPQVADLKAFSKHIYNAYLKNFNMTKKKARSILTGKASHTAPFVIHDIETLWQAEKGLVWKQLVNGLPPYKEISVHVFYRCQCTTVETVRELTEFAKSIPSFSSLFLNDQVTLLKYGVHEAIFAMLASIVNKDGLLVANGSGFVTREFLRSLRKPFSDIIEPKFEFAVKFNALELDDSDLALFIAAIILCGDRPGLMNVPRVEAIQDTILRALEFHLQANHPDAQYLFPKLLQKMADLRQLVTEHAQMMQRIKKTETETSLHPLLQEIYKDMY
Outline: as §1

[5] = target: Peroxisome proliferator-activated receptor gamma (Homo sapiens) (UniProt P37231); assay: qHTS assay for small molecule agonists of peroxisome proliferator-activated receptor gamma signaling (AID 588536; active = well fitted curve in the direction sought with a large enough effect in the signal ratio, with a control signal flat, not every such curve was filed as active; the % refers to the signal ratio;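 note: 0% = DMSO basal wells and 100% = rosiglitazone at 2 µM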)
Peroxisome proliferator-activated receptor gamma (Homo sapiens), sequence (P37231 whole entry, looked up): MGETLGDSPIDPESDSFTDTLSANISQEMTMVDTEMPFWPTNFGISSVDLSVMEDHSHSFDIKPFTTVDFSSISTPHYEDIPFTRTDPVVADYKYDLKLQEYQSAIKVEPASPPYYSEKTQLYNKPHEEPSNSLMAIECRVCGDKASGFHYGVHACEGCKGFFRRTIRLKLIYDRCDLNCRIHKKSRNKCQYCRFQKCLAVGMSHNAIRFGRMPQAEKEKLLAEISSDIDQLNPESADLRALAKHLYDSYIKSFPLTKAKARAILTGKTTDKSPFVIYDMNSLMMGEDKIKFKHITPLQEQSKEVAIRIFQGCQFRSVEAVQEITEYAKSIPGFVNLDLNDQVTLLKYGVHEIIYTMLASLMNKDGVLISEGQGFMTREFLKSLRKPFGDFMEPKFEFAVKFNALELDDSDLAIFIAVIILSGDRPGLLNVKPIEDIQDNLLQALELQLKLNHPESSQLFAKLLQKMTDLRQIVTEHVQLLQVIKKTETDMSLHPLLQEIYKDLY
Outline: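 PPAR-gamma-UAS-bla HEK293 cells in medium with 1% charcoal/dextran-treated FBS were exposed to compounds for 16 h at 37 C. Beta-lactamase activity was read with CCF4 substrate (405 nm excitation, 460/530 nm emission).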

[6] = target: Thyroid hormone receptor beta (Homo sapiens) (UniProt P10828); assay: qHTS assay for small molecule agonists of thyroid hormone receptor beta signaling (AID 588545; calls by dose curve;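 note: 0% = DMSO only and 100% = 10 nM T3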)
Thyroid hormone receptor beta (Homo sapiens), sequence (P10828 whole entry, looked up): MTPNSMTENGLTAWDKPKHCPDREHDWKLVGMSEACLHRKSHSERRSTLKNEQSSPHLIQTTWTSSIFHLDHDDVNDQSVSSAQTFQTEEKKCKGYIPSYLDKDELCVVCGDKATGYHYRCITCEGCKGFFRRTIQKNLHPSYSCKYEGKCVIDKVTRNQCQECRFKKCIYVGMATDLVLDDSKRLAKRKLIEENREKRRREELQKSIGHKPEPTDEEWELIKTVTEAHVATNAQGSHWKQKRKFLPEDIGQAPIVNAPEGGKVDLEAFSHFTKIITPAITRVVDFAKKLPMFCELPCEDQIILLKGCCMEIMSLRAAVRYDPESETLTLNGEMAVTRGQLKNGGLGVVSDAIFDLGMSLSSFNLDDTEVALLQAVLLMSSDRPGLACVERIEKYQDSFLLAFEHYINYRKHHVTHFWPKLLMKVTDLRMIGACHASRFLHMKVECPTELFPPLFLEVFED
Outline: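 TR-UAS-bla-GripTite HEK 293 cells in medium with 2% charcoal/dextran FBS, 0.1 mM NEAA and 1 mM sodium pyruvate were treated with titrated compounds for 18 hrs at 37 C. Beta-lactamase reporter was read with CCF4 dye (ex 405, em 460/530 nm); EC50 from Hill fits.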

[7] = target: Thyroid hormone receptor beta (Homo sapiens) (UniProt P10828); assay: qHTS assay for small molecule antagonists of thyroid hormone receptor beta signaling (AID 588547; active = well fitted inhibition curve with a large enough effect in the signal ratio, with a control signal flat, not every such curve was filed as active; the % refers to the signal ratio;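 note: cells stimulated with 0.4 nM T3 agonist during compound exposure; series mostly up to about 77 µM; % is set by controls: 0 for no effect and ±100 for the full control effect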); settings: TR-UAS-bla HEK293, beta-lactamase ratio, antagonist mode, 18 h
Outline: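 Inhibition of T3-driven (0.4nM final) beta-lactamase reporter activity was measured over 0.59 nM to 92 uM compound after 18 h at 37 C. The cells were GripTite HEK293 TR-UAS-bla in charcoal/dextran-stripped serum, with CCF4 ratio read-out and IC50 from Hill fits.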

[8] = qHTS assay for small molecule activators of the p53 signaling pathway (AID 651743; active = well fitted activation curve with a large enough effect in the signal ratio, not every such curve was filed as active; the % refers to the signal ratio; note: series mostly up to about 92 µM; % of control where 0% means no effect); settings: HCT-116 p53RE-bla, beta-lactamase FRET ratio, 16 h; activation: stronger effect = higher value
Outline: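 Screen for p53 pathway agonists uses stably transfected p53RE-bla HCT-116 cells, 4,000 per well, treated 16 h at 37 C with compounds in DMSO.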

[9] = qHTS assay for small molecule activators of the nuclear factor-kappa B (NF-kB) signaling pathway (AID 651749; active = well fitted activation curve with a large enough effect in the signal ratio; the % refers to the signal ratio; note: series mostly up to about 77 µM; % of control where 0% means no effect); settings: NF-kB-bla ME-180 cells, beta-lactamase FRET ratio, 16 h; activation: stronger effect = higher value
Outline: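 Stably transfected ME-180 line; NF-kB response element upstream of beta-lactamase. Treatment: compound or DMSO, 16 hr. Detection: fluorescent FRET substrate.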

[10] = qHTS assay for environmental chemicals that activate the Aryl hydrocarbon Receptor (AhR) signaling pathway (AID 651777); settings: 1A2-DRE human hepatoma cells, luciferase, 24 h; activation: stronger effect = higher value; note: % of control where 0% means no effect; nearly all actives have a fitted effect of over 15% in size
Outline: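 Measured luciferase activity, read 30 min after One-Glo addition at room temperature, from human hepatoma cells bearing a dioxin response element–CYP1A2 promoter reporter and exposed to compound for 24 hr at 37 C.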

[11] = target: Peroxisome proliferator-activated receptor alpha (Homo sapiens) (UniProt Q07869); assay: qHTS assay for small molecule agonists of the peroxisome proliferator-activated receptor alpha (PPARalpha) signaling pathway (AID 651778); settings: PathHunter PPARalpha complementation, chemiluminescence, 6 h; max response: stronger effect = higher value; note: potency is the fitted concentration of half-maximal effect
Outline: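 Chemiluminescence from complemented enzyme reported PPARalpha activation in cells after 6 hr of compound treatment at 37 C. The detection reagent was incubated for 60 min at room temperature, and compounds were scored as agonists.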

[12] = qHTS assay for small molecule agonists of the antioxidant response element (ARE) signaling pathway measured by Nrf2-dependant transcriptional activity (AID 720636; active = well fitted curve in the direction sought with a large enough effect in the repeat runs; an effect the other way counts as inactive or inconclusive;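 note: HepG2 cells with an ARE-driven luciferase reporter; % of control where 0% means no effect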)
Outline: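 In HepG2 cells engineered with an Nrf2-responsive luciferase gene, ARE induction was quantified as luminescence after 16 hr compound treatment at 37 C.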

[13] = qHTS assay for small molecule agonists of the antioxidant response element (ARE) signaling pathway measured by Nrf2-dependant transcriptional activity - cell viability counter screen (AID 720653; active = well fitted curve in the direction sought with a large enough effect in the repeat runs; an effect the other way counts as inactive or inconclusive; note: % is set by controls: 0 for no effect and ±100 for the full control effect); settings: ARE-bla HepG2 viability, CellTiter-Glo ATP luminescence, 16 h; max response: stronger effect = lower value
Outline: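 Cytotoxicity counter screen: intracellular ATP quantified by CellTiter-Glo luminescence in the same ARE-bla HepG2 plates, after 16 h compound exposure and a 2 h beta-lactamase substrate step.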

[14] = qHTS assay for cell viability of HEK293 cells (AID 743288); settings: ATP luminescence (CellTiter-Glo), 18 h; max response: stronger effect = lower value; note: % is set by controls: 0 for no effect and ±100 for the full control effect; nearly all actives have a fitted effect of over 50% in size
Outline: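 Luminescent ATP quantitation served as the viability read-out. Cells (parental HEK293, 2,000/well) received compounds after at least 5 h at 37 C and were exposed for 18 h before a 30 min room-temperature reagent step.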

[15] = qHTS assay for cell viability of the p53RE-bla HCT-116 cell line (AID 743292); note: % is set by controls: 0 for no effect and ±100 for the full control effect; nearly all actives have a fitted effect of over 55% in size
Outline: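 Intracellular ATP of p53RE-bla HCT-116 cells measured by luciferase luminescence following 16 h compound incubation at 37 C; DMSO-only wells served as vehicle controls.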

[16] = target: Nuclear receptor subfamily 1 group I member 2 (Rattus norvegicus) (UniProt Q9R1A7); assay: qHTS assay for small molecule activators of the rat pregnane X receptor (rPXR) signaling pathway (AID 651751; call rule not given here; note: 0% is about no effect); settings: rPXR reporter cells, luciferase (One-Glo), 24 h
[17] = target: Bile acid receptor (Homo sapiens) (UniProt Q96RI1); assay: qHTS assay for small molecule agonists of farnesoid X receptor signaling (AID 588527; calls by dose curve;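 note: series mostly up to about 77 µM; 0% = vehicle basal and 100% = reference agonist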); settings: HEK293T FXR-UAS-bla, beta-lactamase ratio, 16 h; activation: stronger effect = higher value
Bile acid receptor (Homo sapiens), sequence (Q96RI1 whole entry, looked up): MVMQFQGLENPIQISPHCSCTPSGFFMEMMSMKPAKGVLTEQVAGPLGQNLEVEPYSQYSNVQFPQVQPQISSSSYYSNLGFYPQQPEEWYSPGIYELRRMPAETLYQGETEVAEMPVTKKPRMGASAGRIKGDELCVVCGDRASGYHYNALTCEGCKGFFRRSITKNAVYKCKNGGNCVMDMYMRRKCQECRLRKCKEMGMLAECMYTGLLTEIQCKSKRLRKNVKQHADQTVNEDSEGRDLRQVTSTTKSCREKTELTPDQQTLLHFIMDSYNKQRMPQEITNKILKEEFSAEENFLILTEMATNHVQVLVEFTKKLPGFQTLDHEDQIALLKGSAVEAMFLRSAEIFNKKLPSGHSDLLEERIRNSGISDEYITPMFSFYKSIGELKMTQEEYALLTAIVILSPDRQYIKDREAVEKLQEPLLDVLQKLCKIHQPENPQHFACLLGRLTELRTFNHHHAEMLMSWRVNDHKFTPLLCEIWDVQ
Outline: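 FXR-UAS-bla HEK293T, 10% dialyzed FBS; cpds up to 92 uM titration, 16 h 37 C; CCF4 dye 2 h RT; fluorescence. Normalized to chenodeoxycholic acid 100 uM (100%) and DMSO (0%); Hill fit gives EC50, efficacy.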

[18] = qHTS assay for small molecule agonists of retinoid X receptor alpha signaling (AID 588544; calls by dose curve;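 for activation: 0% = DMSO basal wells and 100% = reference agonist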); settings: HEK293T RXRa-UAS-bla, beta-lactamase reporter, 18 h; 530 nm emission
[19] = target: Retinoic acid receptor RXR-alpha (Homo sapiens) (UniProt P19793); assay: as above
Retinoic acid receptor RXR-alpha (Homo sapiens), sequence (P19793 whole entry, looked up): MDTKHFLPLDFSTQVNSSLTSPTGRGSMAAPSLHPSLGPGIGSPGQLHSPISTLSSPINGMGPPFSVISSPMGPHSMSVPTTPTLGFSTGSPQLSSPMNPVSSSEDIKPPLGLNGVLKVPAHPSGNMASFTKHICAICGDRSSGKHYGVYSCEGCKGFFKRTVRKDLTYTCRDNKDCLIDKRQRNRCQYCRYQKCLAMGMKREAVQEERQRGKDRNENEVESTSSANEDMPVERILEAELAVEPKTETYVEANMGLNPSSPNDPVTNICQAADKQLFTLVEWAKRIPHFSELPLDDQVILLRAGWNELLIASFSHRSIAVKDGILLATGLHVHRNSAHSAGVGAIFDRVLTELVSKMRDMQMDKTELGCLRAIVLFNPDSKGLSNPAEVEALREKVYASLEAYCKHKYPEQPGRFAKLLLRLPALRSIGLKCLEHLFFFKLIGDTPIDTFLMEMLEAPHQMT

[20] = target: Nuclear receptor ROR-gamma (Homo sapiens) (UniProt P51449); assay: qHTS assay for small molecule antagonists of the retinoid-related orphan receptor gamma (ROR-gamma) signaling pathway (AID 651802);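 note: CHO cells with doxycycline-induced ROR-gamma expression; luciferase reporter luminescence driven by ROR response element; series mostly up to about 92 µM; % is set by controls: 0 for no effect and ±100 for the full control effect; nearly all actives have a fitted effect of over 60% in size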
Nuclear receptor ROR-gamma (Homo sapiens), sequence (P51449 whole entry, looked up): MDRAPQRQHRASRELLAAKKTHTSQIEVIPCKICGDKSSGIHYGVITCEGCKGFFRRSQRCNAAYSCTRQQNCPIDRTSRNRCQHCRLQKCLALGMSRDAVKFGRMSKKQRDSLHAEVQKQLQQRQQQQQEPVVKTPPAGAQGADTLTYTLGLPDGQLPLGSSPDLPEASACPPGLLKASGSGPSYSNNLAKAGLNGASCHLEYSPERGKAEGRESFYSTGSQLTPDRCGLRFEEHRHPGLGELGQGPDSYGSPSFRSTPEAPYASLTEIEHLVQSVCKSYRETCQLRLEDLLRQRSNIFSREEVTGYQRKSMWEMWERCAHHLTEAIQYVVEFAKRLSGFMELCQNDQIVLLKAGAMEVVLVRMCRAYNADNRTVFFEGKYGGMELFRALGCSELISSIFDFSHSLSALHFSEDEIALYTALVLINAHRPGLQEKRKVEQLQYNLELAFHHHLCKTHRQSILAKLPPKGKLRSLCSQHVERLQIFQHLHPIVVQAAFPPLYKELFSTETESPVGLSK
Outline: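 Antagonism is scored as a fall in luminescence from a RORE-luciferase reporter in CHO cells expressing ROR under a TET-inducible promoter, measured 16hr after doxycycline induction in the presence of compound.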

[21] = target: Voltage-gated inwardly rectifying potassium channel KCNH2 (Homo sapiens) (UniProt Q12809); assay: qHTS Assay for Small Molecule Inhibitors of the Human hERG Channel Activity (AID 588834);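 note: top concentration of the series differs between compounds; % is set by controls: 0 for no effect and ±100 for the full control effect; lower thallium flux fluorescence means stronger hERG block; nearly all actives have a fitted effect of over 50% in size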
Voltage-gated inwardly rectifying potassium channel KCNH2 (Homo sapiens), sequence (Q12809 whole entry, looked up): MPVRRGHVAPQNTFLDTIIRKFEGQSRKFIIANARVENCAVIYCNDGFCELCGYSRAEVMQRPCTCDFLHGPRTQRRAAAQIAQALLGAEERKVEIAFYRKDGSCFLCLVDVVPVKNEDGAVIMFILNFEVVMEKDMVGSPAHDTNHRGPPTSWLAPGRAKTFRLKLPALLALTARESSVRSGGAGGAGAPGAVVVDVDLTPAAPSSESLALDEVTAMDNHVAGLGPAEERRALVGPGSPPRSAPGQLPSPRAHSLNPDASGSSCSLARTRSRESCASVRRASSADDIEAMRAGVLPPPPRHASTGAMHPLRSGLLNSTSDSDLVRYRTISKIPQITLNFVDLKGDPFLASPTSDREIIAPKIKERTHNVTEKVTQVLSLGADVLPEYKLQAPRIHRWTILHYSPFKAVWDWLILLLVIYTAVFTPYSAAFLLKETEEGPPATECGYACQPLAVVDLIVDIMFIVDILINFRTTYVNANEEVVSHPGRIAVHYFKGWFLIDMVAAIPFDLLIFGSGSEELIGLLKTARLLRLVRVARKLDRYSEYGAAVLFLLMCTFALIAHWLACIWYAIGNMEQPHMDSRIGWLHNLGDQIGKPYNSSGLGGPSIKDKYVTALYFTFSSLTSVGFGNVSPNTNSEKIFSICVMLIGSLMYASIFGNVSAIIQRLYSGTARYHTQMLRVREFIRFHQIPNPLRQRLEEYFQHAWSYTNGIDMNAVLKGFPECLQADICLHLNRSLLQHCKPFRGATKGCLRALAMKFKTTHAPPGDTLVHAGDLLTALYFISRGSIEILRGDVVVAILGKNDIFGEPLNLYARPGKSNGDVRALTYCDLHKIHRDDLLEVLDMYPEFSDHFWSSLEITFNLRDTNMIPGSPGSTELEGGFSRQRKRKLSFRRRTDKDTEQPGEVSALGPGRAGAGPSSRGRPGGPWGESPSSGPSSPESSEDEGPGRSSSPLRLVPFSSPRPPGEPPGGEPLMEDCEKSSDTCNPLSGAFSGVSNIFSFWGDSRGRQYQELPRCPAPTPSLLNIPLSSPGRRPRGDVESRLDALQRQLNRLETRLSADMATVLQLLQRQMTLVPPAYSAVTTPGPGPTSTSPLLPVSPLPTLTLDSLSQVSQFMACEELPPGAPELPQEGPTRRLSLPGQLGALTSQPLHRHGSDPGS
Outline: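 Blockade is seen as reduced FluxOR thallium-flux fluorescence in U2OS cells expressing hERG from a BacMam construct, in Opti-MEM with 2% FCS. Concentration-response data fitted to the Hill equation for AC50.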

[22] = S16 Schwann cell PMP22 intronic element firefly luciferase assay (AID 624032);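 note: series mostly up to about 58 µM; plate controls were DMSO for no effect and PTC124 positive control mean for full effect; nearly all actives have a fitted effect of over 30% in size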
Outline: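 Luciferase reporter of PMP22 intronic-element expression in stably transfected S16 rat Schwann cells, read by ONE-Glo luminescence after 24 h compound exposure at 37 C. Activity scaled between DMSO (0%) and positive-control PTC124; concentration-effect curves quality-classified.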

CCOC(=O)C(C)OC(=O)c1cc(Oc2ccc(C(F)(F)F)cc2Cl)ccc1[N+](=O)[O-] (stereo not given)
active: Potency [11] 35.5 µM
inactive: activation [1] 2.93% | Potency [2] | Potency [4] | Potency [5] | Potency [6] | activity change % (negative = inhibition) [7] 11.5% | activation [8] 0.27% | activation [9] 0.301% | activation [10] 4.56% | Potency [12] | max response [13] -9.47% | max response [14] -22.9% | Potency [15] | max response [16] 4.28%
34.5%: max response [3]

COc1ccccc1[N+](=O)[O-]
inactive: activation [17] -1.25% and -5.38% | Potency [19]
2.69%: max response [18]

NC(N)=S
inactive: activation [17] -0.31% | Potency [20]

CN(C)CCCCCCN(C)C
inactive: activation [17] -2.62% | Potency [21] | Potency [22] | Potency [20]
